Test results reported in PubChem BioAssay AID1159580 (chemical genetic matrix, 2015).
Where “and” joins values, the source holds several entries; their conditions need not be identical. Equal entries are not always repeated. In all, about 5,500 compounds went through this assay and about 2,000 (36%) were called active. Inconclusive results (about 18%) are left out. No stated cut-off is given here; in the data, active means normalized growth mostly below about 0.91 (no sharp cut-off); inconclusive means no clear call, values can overlap the other calls; inactive means mostly above about 0.92. This is one part of the list.

Test: chemical genetic growth profiling, strain panel (AID 1159580);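 further: tested at 20 µM; growth read once vehicle control cultures reached saturation at 30 °C; 1 = growth at the plate median or of vehicle wells; lower values mean less growth of the strain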
Settings: S. cerevisiae deletion strains, growth OD

Measured: normalized growth

COc1cc(C(=O)NCc2ccc(OCCN(C)C)cc2)cc(OC)c1OC
inactive: locus YAL013W, strain DEP1, active compounds read low 1 | locus YAL021C, strain ccr4, active compounds read low 0.993 | locus YAL026C, strain drs2, active compounds read low 0.998 | locus YAL030W, strain snc1, active compounds read low 1 | locus YBL061C, strain skt5, active compounds read low 0.981 | locus YBR009C, strain hhf1, active compounds read low 1 | locus YBR021W, strain FUR4, active compounds read low 1.03 | locus YBR023C, strain chs3, active compounds read low 0.985 | locus YBR171W, strain sec66, active compounds read low 0.999 | locus YBR229C, strain ROT2, active compounds read low 0.951 | locus YBR231C, strain swc5, active compounds read low 0.99 | locus YBR279W, strain paf1, active compounds read low 1 | locus YCL011C, strain gbp2, active compounds read low 1.01 | locus YCL016C, strain dcc1, active compounds read low 0.98 | locus YCL029C, strain bik1, active compounds read low 0.977 | locus YCL061C, strain MRC1, active compounds read low 1 | locus YCL069W, strain vba3, active compounds read low 0.995 | locus YCR088W, strain abp1, active compounds read low 0.99 | locus YDL005C, strain med2, active compounds read low 1.01 | locus YDL035C, strain GPR1, active compounds read low 1.01 | locus YDL040C, strain nat1, active compounds read low 1.02 | locus YDL074C, strain BRE1, active compounds read low 0.951 | locus YDL101C, strain DUN1, active compounds read low 0.973 | locus YDL134C, strain PPH21, active compounds read low 0.996 | locus YDL185W, strain tfp1, active compounds read low 0.979 | locus YDL192W, strain arf1, active compounds read low 0.982 | locus YDR001C, strain nth1, active compounds read low 1 | locus YDR069C, strain doa4, active compounds read low 1 | locus YDR101C, strain arx1, active compounds read low 0.93 | locus YDR137W, strain rgp1, active compounds read low 1.01 | locus YDR150W, strain NUM1, active compounds read low 0.974 | locus YDR159W, strain sac3, active compounds read low 0.953 | locus YDR162C, strain NBP2, active compounds read low 1.01 | locus YDR195W, strain ref2 0.997 | locus YDR297W, strain sur2, active compounds read low 0.981 | locus YDR318W, strain mcm21, active compounds read low 0.992 | locus YDR334W, strain swr1, active compounds read low 0.99 | locus YDR335W, strain msn5, active compounds read low 0.982 | locus YDR388W, active compounds read low 0.988 | locus YDR392W, strain spt3, active compounds read low 0.833 | locus YDR502C, strain sam2, active compounds read low 0.985 | locus YEL003W, strain gim4, active compounds read low 1 | locus YEL037C, strain rad23, active compounds read low 0.988 | locus YEL061C, strain CIN8 (second series), active compounds read low 0.978 | locus YEL061C, strain CIN8, active compounds read low 0.978 | locus YER015W, strain faa2, active compounds read low 0.991 | locus YER016W, strain bim1, active compounds read low 0.994 | locus YER110C, active compounds read low 0.984 | locus YER111C, strain swi4, active compounds read low 0.982 | locus YER155C, strain BEM2 (second series), active compounds read low 0.988 | locus YER155C, strain BEM2, active compounds read low 0.996 | locus YER167W, strain BCK2, active compounds read low 0.997 | locus YFR010W, strain ubp6, active compounds read low 1 | locus YGL078C, strain dbp3, active compounds read low 0.981 | locus YGL086W, strain mad1, active compounds read low 0.966 | locus YGL167C, strain pmr1, active compounds read low 1 | locus YGL173C, strain kem1, active compounds read low 1 | locus YGL227W, strain vid30, active compounds read low 1.01 | locus YGL240W, strain doc1, active compounds read low 0.984 | locus YGL248W, strain PDE1, active compounds read low 0.975 | locus YGL253W, strain hxk2, active compounds read low 0.993 | locus YGR078C, strain PAC10, active compounds read low 0.963 | locus YGR135W, strain pre9, active compounds read low 1.06 | locus YGR229C, strain SMI1, active compounds read low 1.02 | locus YGR252W, strain gcn5, active compounds read low 1.03 | locus YHR013C, strain ard1, active compounds read low 0.949 | locus YHR027C, strain rpn1, active compounds read low 0.979 | locus YHR030C, strain SLT2, active compounds read low 0.985 and 0.966 | locus YHR079C, strain IRE1 (second series), active compounds read low 0.976 | locus YHR079C, strain IRE1, active compounds read low 0.976 | locus YHR094C, strain hxt1, active compounds read low 0.979 | locus YHR129C, strain ARP1, active compounds read low 0.995 | locus YHR142W, strain chs7, active compounds read low 0.982 | locus YHR200W, strain rpn10, active compounds read low 0.983 | locus YIL066C, strain RNR3, active compounds read low 0.963 | locus YIL073C, strain SPO22, active compounds read low 1.04 | locus YIL125W, strain kgd1, active compounds read low 0.976 | locus YIR030C, strain dcg1, active compounds read low 0.989 | locus YJL092W, strain hpr5, active compounds read low 0.997 | locus YJL095W, strain BCK1 (second series), active compounds read low 0.988 | locus YJL095W, strain BCK1, active compounds read low 0.991 and 0.995 | locus YJL115W, strain asf1, active compounds read low 0.993 | locus YJL129C, strain trk1, active compounds read low 0.981 | locus YJL134W, strain LCB3, active compounds read low 0.993 | locus YJL154C, strain vps35, active compounds read low 1.02 | locus YJL164C, strain tpk1, active compounds read low 1 | locus YJL166W, strain qcr8, active compounds read low 0.988 | locus YJL168C, strain set2, active compounds read low 0.979 | locus YJL187C, strain SWE1 (second series), active compounds read low 0.953
